Inconclusive results are not listed. Active and inactive are the calls of the source. Unless noted, calls follow the shape of the dose curve; as a rule, active = well fitted curve in the direction sought with a large enough effect; inconclusive = small, poorly fitted or top-dose-only effect, or another doubt; inactive = no such curve, though single readings can be large; an effect the other way counts as inactive or inconclusive.
Legend:
[1] = molecular target: Cytochrome P450 3A4 (Homo sapiens) (UniProt P08684); assay: qHTS Assay for Inhibitors and Substrates of Cytochrome P450 3A4 (AID 884); also: nearly all actives have a fitted effect of over 50% in size; also: potency is read from the fitted curve at half-maximal effect; as to activity change, negative = inhibition: % is scaled to controls: 0 for no effect and ±100 for the full control effect
How it was run: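 Luminescent readout of luciferin produced by CYP3A4 (20 nM) dealkylation of Luciferin-PPXE, 25 uM (its KM). NADPH-driven reaction ran 60 min at RT after 10 min compound preincubation; data scaled to 57 uM ketoconazole as 100% inhibition.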

[2] = molecular target: Cytochrome P450 3A4 (Homo sapiens) (UniProt P08684); assay: qHTS Assay for Activators of Cytochrome P450 3A4 (AID 885); also: nearly all actives have a fitted effect of over 65% in size
How it was run: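 Activators are scored by enhanced luminescence from CYP3A4 conversion of luciferin-PPXE (25uM, equal to KM) to luciferin, after 60 min at RT with an NADPH-regenerating system.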

[3] = Confirmation and Secondary Assay for Modulators of Hemoglobin Beta Chain Splicing at IVS2 654 locus (AID 910);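 also: HeLa cells stably carrying EGFP split by mutant beta-globin IVS2-654 intron; % of control where 0% means no effect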
How it was run: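 HeLa cells stably expressing EGFP interrupted by β-globin IVS2-654 intron, seeded overnight in Opti-MEM/2% FCS, then treated 2 days at 37 °C. Restored splicing read as total peak GFP intensity per well by laser scanning cytometry (488 nm excitation, 500–520 nm emission); 500 nM antisense PNA as control.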

[4] = Confirmation and Secondary Assay for Modulators of Hemoglobin Beta Chain Splicing at IVS2 705 locus (AID 930);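 also: HeLa cells stably expressing the EGFP-705 splicing reporter; GFP fluorescence per well restored by corrected splicing of the IVS2-705 intron in EGFP; % of control where 0% means no effect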
How it was run: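 Assay measures total GFP intensity per well in HeLa EGFP-705 cells after 2 days with compound; mis-splicing normally truncates EGFP, so fluorescence indicates corrected splicing.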

[5] = qHTS Assay for Lipid Storage Modulators (AID 1519; calls by dose curve; as to activity change, negative = inhibition: % is scaled to controls: 0 for no effect and ±100 for the full control effect); details: Drosophila S3 cells, BODIPY lipid droplet/cell ratio, laser cytometry, cells loaded with oleic acid
How it was run: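 Cells seeded at 5,000 per well were treated with compounds over a concentration series and loaded with oleic acid (400 uM, as added). Lipid droplet fluorescence (488 nm excitation, 500-530 nm channel) was read by laser-scanning cytometry and normalized to 20 uM Triacsin C.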

[6] = molecular target: DNA dC->dU-editing enzyme APOBEC-3G (Homo sapiens) (UniProt Q9HC16); assay: qHTS for inhibitors of Vif-A3G interactions: Validation (AID 588379); also: 0% is about no effect
How it was run: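 Yellow fluorescence (Ex 488, Em 500-530) of Vif-coexpressing HeLa A3G-eYFP cells, scanned by Acumen cytometer, reports blocked A3G degradation. Cells plated at 700/well overnight at 37 deg C before compound addition, then a further overnight compound incubation at 37 deg C.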

[7] = molecular target: Ubiquitin carboxyl-terminal hydrolase 1 (Homo sapiens) (UniProt O94782); assay: Inhibitors of USP1/UAF1: Pilot qHTS (AID 504865);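 also: rhodamine fluorescence freed from ubiquitin-rhodamine substrate followed over time; top concentration of the series differs between compounds; % is scaled to controls: 0 for no effect and ±100 for the full control effect; nearly all actives have a fitted effect of over 35% in size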
How it was run: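 Deubiquitinase activity followed as kinetic rhodamine fluorescence release from 150 nM Ub-Rho. 1 nM USP1/UAF1 with compound, after 15 min room-temperature preincubation, in HEPES pH 7.8 buffer containing TCEP, EDTA, BSA and Tween-20.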

[8] = molecular target: Cytochrome P450 2C19 (Homo sapiens) (UniProt P33261); assay: qHTS Assay for Inhibitors and Substrates of Cytochrome P450 2C19 (AID 899); also: potency is read from the fitted curve at half-maximal effect; nearly all actives have a fitted effect of over 60% in size
How it was run: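 Signal comes from luciferase acting on luciferin released by CYP2C19-mediated hydroxylation of Luciferin-H EGE, 10uM (KM). Assay mix: 5nM enzyme, 50mM KPO4; 60 min at 37C with NADPH regeneration. Data normalized against 57uM ketoconazole.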

[9] = measured here: cell count channel max response
[10] = measured here: lipid channel max response

Chain of Cytochrome P450 3A4 (Homo sapiens) (P08684 whole entry, looked up): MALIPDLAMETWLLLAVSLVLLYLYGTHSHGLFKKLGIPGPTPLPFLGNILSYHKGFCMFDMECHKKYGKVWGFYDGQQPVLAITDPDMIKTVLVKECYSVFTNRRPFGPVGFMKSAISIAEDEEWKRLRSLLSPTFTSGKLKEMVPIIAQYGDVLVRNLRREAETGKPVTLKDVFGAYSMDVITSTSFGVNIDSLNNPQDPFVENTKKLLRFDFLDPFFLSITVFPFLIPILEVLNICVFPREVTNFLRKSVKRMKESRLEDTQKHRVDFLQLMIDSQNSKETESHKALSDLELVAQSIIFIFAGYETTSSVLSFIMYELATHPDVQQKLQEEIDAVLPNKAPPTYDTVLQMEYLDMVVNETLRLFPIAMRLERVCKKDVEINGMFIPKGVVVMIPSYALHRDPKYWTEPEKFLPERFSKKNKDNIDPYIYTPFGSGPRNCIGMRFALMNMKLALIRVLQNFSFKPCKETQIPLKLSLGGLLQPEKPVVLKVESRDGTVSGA
Chain of Ubiquitin carboxyl-terminal hydrolase 1 (Homo sapiens) (O94782 whole entry, looked up): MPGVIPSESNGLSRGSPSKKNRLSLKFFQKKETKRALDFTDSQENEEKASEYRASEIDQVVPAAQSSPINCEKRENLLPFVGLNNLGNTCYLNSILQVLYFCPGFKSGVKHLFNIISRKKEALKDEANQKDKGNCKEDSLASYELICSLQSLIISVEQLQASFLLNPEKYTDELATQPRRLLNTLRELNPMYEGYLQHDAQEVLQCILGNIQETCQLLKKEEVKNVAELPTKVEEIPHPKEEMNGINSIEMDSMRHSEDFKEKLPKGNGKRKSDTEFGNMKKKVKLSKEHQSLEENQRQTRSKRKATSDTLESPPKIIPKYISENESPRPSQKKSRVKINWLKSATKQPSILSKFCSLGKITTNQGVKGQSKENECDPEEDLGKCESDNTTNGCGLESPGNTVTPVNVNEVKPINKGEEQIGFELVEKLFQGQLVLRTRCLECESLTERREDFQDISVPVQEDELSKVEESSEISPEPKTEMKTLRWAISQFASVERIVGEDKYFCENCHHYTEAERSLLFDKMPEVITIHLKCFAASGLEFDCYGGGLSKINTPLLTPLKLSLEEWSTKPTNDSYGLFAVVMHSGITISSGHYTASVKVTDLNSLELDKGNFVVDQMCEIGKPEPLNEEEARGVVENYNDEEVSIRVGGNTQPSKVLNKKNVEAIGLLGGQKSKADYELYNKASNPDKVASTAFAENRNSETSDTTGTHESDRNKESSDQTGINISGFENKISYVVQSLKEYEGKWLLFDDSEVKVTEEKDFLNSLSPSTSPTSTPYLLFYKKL
Chain of Cytochrome P450 2C19 (Homo sapiens) (P33261 whole entry, looked up): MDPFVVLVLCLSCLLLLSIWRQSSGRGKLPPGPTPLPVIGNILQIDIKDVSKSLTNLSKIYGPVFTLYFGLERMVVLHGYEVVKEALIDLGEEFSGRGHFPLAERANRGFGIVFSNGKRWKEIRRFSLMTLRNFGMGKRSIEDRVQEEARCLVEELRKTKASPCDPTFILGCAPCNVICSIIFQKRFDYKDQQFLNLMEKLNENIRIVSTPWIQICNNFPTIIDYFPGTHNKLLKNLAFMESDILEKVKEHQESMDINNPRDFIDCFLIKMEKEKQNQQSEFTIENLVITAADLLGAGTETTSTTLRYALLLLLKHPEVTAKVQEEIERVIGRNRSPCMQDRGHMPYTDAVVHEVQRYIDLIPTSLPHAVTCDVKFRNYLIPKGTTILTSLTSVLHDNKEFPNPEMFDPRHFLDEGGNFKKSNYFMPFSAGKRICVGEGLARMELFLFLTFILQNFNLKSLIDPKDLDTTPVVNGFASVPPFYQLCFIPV
Chain of DNA dC->dU-editing enzyme APOBEC-3G (Homo sapiens) (Q9HC16 whole entry, looked up): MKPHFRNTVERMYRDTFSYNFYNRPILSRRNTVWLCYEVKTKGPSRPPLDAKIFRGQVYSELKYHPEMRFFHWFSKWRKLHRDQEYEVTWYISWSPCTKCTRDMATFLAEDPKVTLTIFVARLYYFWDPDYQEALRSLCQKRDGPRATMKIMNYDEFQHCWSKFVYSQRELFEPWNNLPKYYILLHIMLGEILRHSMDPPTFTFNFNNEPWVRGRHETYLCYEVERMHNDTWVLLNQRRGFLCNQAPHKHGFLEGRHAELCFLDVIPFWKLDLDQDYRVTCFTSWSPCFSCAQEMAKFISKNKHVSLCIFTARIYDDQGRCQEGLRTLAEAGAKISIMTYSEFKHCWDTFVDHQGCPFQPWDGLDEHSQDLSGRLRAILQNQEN

| Structure (SMILES) | Potency [1] | Potency [2] | Potency [3] | Potency [4] | activity change, negative = inhibition ([5]; at 57.5 µM (top of the series)) | max response [5, 9] [%] | max response [5, 10] [%] | outcome [6] | Potency [7] | Potency [8] | activity change, negative = inhibition ([5]; at 25.7 µM (top of the series)) |
| --- | --- | --- | --- | --- | --- | --- | --- | --- | --- | --- | --- |
| CC1=CCCC2C1(C)CCC(C)C2(C)CC/C(C)=C/C[n+]1cn(C)c2c(N)ncnc21 (stereo unspecified) | 31.6 µM (active) | inactive | inactive | inactive | 6.88% (inactive) | 2.19 | 13.1 | – | – | – | – |
| OC[C@@H]1CCCN2CCCC[C@@H]12 | inactive | – | – | – | -9.64% (inactive) | -24.5 | -31.5 | inactive | – | – | – |
| CN1CCc2cc3c(cc2C1O)OCO3 (stereo unspecified) | – | – | inactive | inactive | 7.6% (inactive) | 9.52 | 18.6 | – | inactive | – | – |
| COc1cc(CNC(=O)CCCC/C=C\C(C)C)ccc1O | 7.94 µM (active) | inactive | – | – | – | -15.8 | -21 | – | – | 10 µM (active) | -6.95% (inactive) |
| O=C1CC2OCC=C3CN4CC[C@@]56c7ccccc7N1C5C2C3CC46 (stereo partly specified) | – | – | inactive | inactive | -0.509% (inactive) | 17.9 | 21.5 | – | inactive | – | – |
| CC(C)c1ccc2c(c1O)CCC1C3=C(CC[C@]21C)C(=O)OC3 (stereo partly specified) | 15.8 µM (active) | inactive | inactive | – | 1.46% (inactive) | -9.02 | -0.042 | – | – | – | – |

Reference: PubChem BioAssay (NCATS)
